Source: PubChem BioAssay
SARS 3CLpro inh = SARS-CoV 3CLpro protease inhibition | inhibition, % at 6 µM | 0.14% of 290,000 active | recombinant SARS-CoV 3CLpro, quenched FRET peptide cleavage; in the data active = inhibition above about 12%
FBA Mtb inh = Mtb fructose-bisphosphate aldolase inhibition | P9WQA3 | purified M. tuberculosis FBA, fluorescence read-out | inhibition, % at 1 µM | 2.3% of 360,000 active | AID 588726; in the data active = inhibition above about 27%;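 note: 0% = vehicle and 100% = reference inhibitor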
GDH-TPI inh = GDH-TPI coupled enzyme inhibition counter-screen. GDH-TPI coupled enzyme counterscreen, NADH absorbance. inhibition, % at 4.8 µM. 1.2% of 360,000 active. AID 588335;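 note: 0% = DMSO wells and 100% = wells lacking the enzyme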
RecA intein inh = inhibitors of M. tuberculosis RecA intein splicing. P9WHJ3. cell-free RecA intein splicing, fluorescence. inhibition, % (no concentration beside the values). 0.75% of 290,000 active. AID 2221; in the data active = inhibition above about 30%;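 note: 0% = vehicle wells and 100% = reference inhibitor control wells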
Target sequence (P9WHJ3 whole entry, looked up): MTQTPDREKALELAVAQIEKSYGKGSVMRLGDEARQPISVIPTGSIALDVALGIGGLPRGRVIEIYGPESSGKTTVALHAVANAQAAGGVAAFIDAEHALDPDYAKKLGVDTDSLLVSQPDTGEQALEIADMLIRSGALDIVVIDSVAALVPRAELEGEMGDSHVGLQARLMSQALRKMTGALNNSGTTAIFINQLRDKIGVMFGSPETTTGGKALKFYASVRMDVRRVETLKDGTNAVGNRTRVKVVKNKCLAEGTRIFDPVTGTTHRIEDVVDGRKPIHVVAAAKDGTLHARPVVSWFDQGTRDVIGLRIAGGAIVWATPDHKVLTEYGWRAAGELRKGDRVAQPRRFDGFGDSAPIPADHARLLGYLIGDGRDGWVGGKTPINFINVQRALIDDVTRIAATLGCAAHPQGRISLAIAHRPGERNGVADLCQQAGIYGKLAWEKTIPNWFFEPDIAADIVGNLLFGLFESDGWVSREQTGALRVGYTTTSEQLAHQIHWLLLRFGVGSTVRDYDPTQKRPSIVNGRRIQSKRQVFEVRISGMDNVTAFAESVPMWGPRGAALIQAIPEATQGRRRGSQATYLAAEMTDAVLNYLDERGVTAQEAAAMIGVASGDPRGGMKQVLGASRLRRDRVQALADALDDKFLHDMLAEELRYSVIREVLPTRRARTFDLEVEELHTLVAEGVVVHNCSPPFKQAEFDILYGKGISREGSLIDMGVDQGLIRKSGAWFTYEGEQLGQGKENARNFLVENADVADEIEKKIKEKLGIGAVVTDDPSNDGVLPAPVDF
DUSP3 inh = inhibitors of human VHR1 phosphatase (DUSP3) | P51452 | recombinant VHR phosphatase, pNPP absorbance | inhibition, % at 13.3 µM | 0.52% of 290,000 active | AID 1654; in the data active = inhibition above about 50%
CCHF vOTU inh = blocks the CCHF virus ovarian tumor domain protease; AID 651958; CCHFV vOTU protease, Pep-AMC fluorescence; 0.55% of 370,000 active; inhibition, % at 11.5 µM; note: 0% = vehicle wells with enzyme and 100% = no enzyme wells
Active calls of the source: *; nt = no result shown; + = active, no number. This is a sample that favours compounds with a hit; in the whole collection about 4.7% have one here. Cut-off read from the data, not from the text of the source, unless noted: active = inhibition above about 30%; inactive = the rest.

SMILES | SARS 3CLpro inh | FBA Mtb inh | GDH-TPI inh | RecA intein inh | DUSP3 inh | CCHF vOTU inh
O=C(/C=C/c1ccccc1)Nc1cccc(C(=O)O)c1 | 3.0 | 4.0 | 7.2 | -0.1 | 25.1 | 11.6
OC(CSc1ccccc1)CN1CCN(c2ccccc2)CC1 (stereo unspecified) | nt | 4.0 | 4.3 | nt | nt | -5.8
CC(C)n1c(=O)c2ccccc2n1Cc1cn(CCc2c[nH]c3ccccc23)nn1 | nt | 5.0 | nt | nt | nt | 15.0
CC1CCCN(CCCCOc2cccc(Br)c2)C1 (stereo unspecified) | 4.3 | -2.5 | 7.2 | -3.0 | -3.6 | 2.8
CCOC(=O)Cc1csc(SC(C)C(=O)NC2CCCCC2C)n1 (stereo unspecified) | nt | -0.4 | -10.1 | 0.4 | nt | 6.6
C/C(=N\NC(=O)c1ccc(N(C)C)cc1)c1ccc(C)c(C)c1 | -3.4 | 1.4 | 12.7 | -2.3 | 30.5 | 25.6
C/C(=N\NC(=O)c1ccc(-n2cnnn2)cc1)c1ccc(C)cc1 | nt | 3.1 | 4.8 | nt | nt | 10.6
COc1ccc(OC)c(-n2c(O)c(C=Nc3c(C)n(C)n(-c4ccccc4)c3=O)c(=O)[nH]c2=S)c1 | 3.1 | -0.6 | 32.5* | -3.7 | 10.1 | -5.8
O=C(O)c1cc2c(s1)-c1ccccc1OC2 | 4.8 | + | 22.7 | -2.1 | -10.8 | -232.1
COc1cc(/C=N/NC(=S)NCc2ccco2)cc(OC)c1OC | 4.2 | -7.3 | 37.4* | 2.1 | 8.3 | 7.8
COc1ccc(/C=C2\N=C(c3ccc(C)cc3)OC2=O)cc1 | -1.0 | 0.2 | 6.9 | 0.3 | -7.8 | -2.6
CCOC(=O)N1CCC(NC(=O)c2cc(-c3ccc(OC)cc3)nc3ccccc23)CC1 | 4.5 | 12.5 | 18.8 | -2.9 | 10.4 | -0.1
C[C@@H]1CN([C@@H](C)CO)C(=O)CCCn2cc(nn2)CO[C@H]1CN(C)C(=O)Nc1ccc(C(F)(F)F)cc1 | nt | nt | nt | nt | nt | -9.2
O=C(NN=C1CCCC1)c1cccc(Br)c1 | -2.0 | -1.1 | 10.3 | 0.7 | 53.9* | 4.7
Cc1ccc(C(=O)N/N=C\c2ccc(-c3ccc(Cl)cc3)o2)cn1 | -1.0 | 1.8 | 31.3* | 2.5 | 20.4 | -10.3
Cc1cc(OCC(=O)Nc2ccc(S(=O)(=O)N3CCN(C)CC3)cc2)ccc1Cl | -1.9 | 141.3* | 0.6 | 4.3 | -26.4 | -2.3
CC(C)c1[nH]nc2c1C(c1cccnc1)C(C#N)=C(N)O2 (stereo unspecified) | 1.6 | -0.6 | 0.5 | 42.7* | 21.3 | -5.6
CCCCCCCCCCCCOC1OC(CO)C(O)C(O)C1NC(C)=O (stereo unspecified) | 0.2 | -0.4 | 5.1 | 0.9 | 2.9 | -11.0
CCOC(=O)C(=O)C1=C(N2CCOCC2)/C(=C\c2ccc(F)cc2)CC1 | 4.3 | -7.9 | 20.8 | 5.2 | -3.8 | 2.8
COC(=O)Cc1nnn2c1[C@H](C)[C@@H](OC)c1ccc(C(F)(F)F)cc1-2 | nt | nt | nt | nt | nt | -3.8
Cc1nc2c(C(=O)Nc3ccc(N4CCCC(O)C4)cc3)snc2c(=O)[nH]1 (stereo unspecified) | 1.2 | -1.5 | 44.2* | -1.8 | 4.8 | 7.9
Cc1ccc(-c2nc(Nc3ccc(O)cc3)c3ccccc3n2)cc1 | 5.8 | 1.4 | 1.3 | 11.2 | 50.7* | 13.0
CC(C)C[C@H]1COc2cccc(F)c2S(=O)(=O)N1C | nt | nt | nt | nt | nt | 17.0
CC1CCC(NC(=O)c2cc(S(=O)(=O)N3CCCCC3)ccc2N2CCOCC2)CC1 (stereo unspecified) | nt | 0.1 | -0.3 | nt | nt | 4.7
CN1/C(=C\C=N\NC(=O)c2ccc(O)cc2)C(C)(C)c2ccccc21 | 4.1 | -3.8 | 39.5* | -2.2 | 2.6 | 9.9
SMILES | SARS 3CLpro inh | FBA Mtb inh | GDH-TPI inh | RecA intein inh | DUSP3 inh | CCHF vOTU inh
CC(=O)Nc1nc2nc(-c3ccccc3)cc(-c3ccccc3)n2n1 | 0.7 | 60.2* | 25.8 | -6.0 | 6.2 | -46.1
COc1ccc2nc(NN=Cc3cccc(C)n3)cc(C)c2c1 | nt | nt | nt | nt | nt | -0.1
Cc1cccc(NC(=S)NC(=O)/C=C/c2ccco2)n1 | -3.1 | -1.8 | 33.3* | -4.6 | 20.2 | 18.9
COCCNC(=O)[C@H](C)[C@H]1C[C@]1(C)[C@H](NC(=O)OCc1ccccc1)c1ccccc1 | -1.1 | 167.7* | 2.2 | -1.5 | 8.6 | 11.5
O=C(N/N=C/c1ccc(Br)s1)c1ccco1 | 6.7 | -3.4 | 66.0* | 3.6 | 12.5 | 6.6
Cn1c(=O)c(=O)n(C)c2cc(S(=O)(=O)NCCOc3ccccc3)ccc21 | 8.7 | 4.7 | 15.8 | -1.9 | 13.9 | -6.9
CCOP(=O)(OCC)c1nc(-c2ccc(Br)cc2)oc1N1CCCCC1 | 4.2 | 7.3 | 4.4 | 4.1 | -1.2 | 0.1
CC[C@]12c3[nH]c4cc(CCC(=O)N(C)C)ccc4c3CCN1C(=O)[C@@H](CC(=O)NCC13CC4CC(CC(C4)C1)C3)C[C@@H]2C(=O)N1CCN(C(=O)c2ccco2)CC1 | nt | -0.8 | 4.5 | nt | nt | 8.2
